Activity calls are given as the source filed them. How the source made its calls: active means hit-call score of the fitted dose curve at least 0.9, where 1 is the maximum; inactive means score below 0.9.
assay: STM_H9_OrnithineISnorm_perc: Stemina devTOX quickPredict H9 human embryonic stem cell (hESC)-based Assay for Ornithine (ORN) Metabolite Biomarker, Normalized (AID 2283712);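 further: ornithine released into spent medium during last day measured by mass spectrometry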
Method in brief: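 Ornithine in spent medium from the last 24 h of a 72 h exposure, deproteinised and quantified by UPLC-HRMS against an isotope-labelled internal standard, expressed relative to 0.1% DMSO. Pluripotent H9 cells; compound refreshed every 24 h.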

| Structure (SMILES) | AC50 | outcome |
| --- | --- | --- |
| CN(C)c1ccc(C(=C2C=CC(=[N+](C)C)C=C2)c2ccc(N(C)C)cc2)cc1 | 0.592 µM (active) | – |
| CN(C[C@@H](CC[N+]12CCC(C3CCCCC3)(CC1)CC2)c1ccc(Cl)c(Cl)c1)C(=O)c1cc(C(F)(F)F)cc(C(F)(F)F)c1 | 7.48 µM (active) | – |
| O=c1c(-c2ccc(O)cc2)coc2cc(O)cc(O)c12 | 48.8 µM (active) | – |
| CO[C@H]1/C=C/O[C@@]2(C)Oc3c(C)c(O)c4c(O)c(c(/C=N/N5CCN(C)CC5)c(O)c4c3C2=O)NC(=O)/C(C)=C\C=C\[C@H](C)[C@H](O)[C@@H](C)[C@@H](O)[C@@H](C)[C@H](OC(C)=O)[C@@H]1C | – | inactive |
| Cc1c2ccccc2c(C)c2c1ccc1ccccc12 | – | inactive |
| CC(=O)N1CCN(c2ccc(OC[C@H]3CO[C@](Cn4ccnc4)(c4ccc(Cl)cc4Cl)O3)cc2)CC1 | 8.18 µM (active) | – |
| CCOC(=O)O[C@H](C)OC(=O)c1ccc2c(c1)cc(C(=O)NC1CCN(C(C)C)CC1)n2Cc1cc(-c2ccc(Cl)s2)on1 | – | inactive |
| CC/C(=C(/CC)c1ccc(O)cc1)c1ccc(O)cc1 | – | inactive |
| CCCCCCCCOC(=O)c1cc(O)c(O)c(O)c1 | 2.13 µM (active) | – |
| CC(C)(c1cc(Br)c(O)c(Br)c1)c1cc(Br)c(O)c(Br)c1 | – | inactive |
| COc1cc(C(=O)NC2CCN(C)CC2)ccc1Nc1ncc2c(n1)N(C1CCCC1)CC(F)(F)C(=O)N2C | 0.0393 µM (active) | – |
| CC(C)(C)c1cc(/C=C2\SC(N)=NC2=O)cc(C(C)(C)C)c1O | – | inactive |
| O=C(Nc1ccc(Cl)cc1)Nc1ccc(Cl)c(Cl)c1 | 0.000976 µM (active) | – |
| Cc1cn([C@H]2C[C@H](N=[N+]=[N-])[C@@H](CO)O2)c(=O)[nH]c1=O | – | inactive |

assay: STM_H9_CystineISnorm_perc: Stemina devTOX quickPredict H9 human embryonic stem cell (hESC)-based Assay for Cystine (CYSS) Metabolite Biomarker, Normalized (AID 2283713)
Method in brief: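 Cystine in spent media from the last 24 h of a 72 h H9 hESC exposure (daily re-dosing), measured by UPLC-HRMS. Values normalized to isotopic internal standard, then to 0.1% DMSO; viability via CellTiter-Fluor.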

| Structure (SMILES) | AC50 | outcome |
| --- | --- | --- |
| CN(C)c1ccc(C(=C2C=CC(=[N+](C)C)C=C2)c2ccc(N(C)C)cc2)cc1 | 0.817 µM (active) | – |
| CN(C[C@@H](CC[N+]12CCC(C3CCCCC3)(CC1)CC2)c1ccc(Cl)c(Cl)c1)C(=O)c1cc(C(F)(F)F)cc(C(F)(F)F)c1 | 16.4 µM (active) | – |
| O=c1c(-c2ccc(O)cc2)coc2cc(O)cc(O)c12 | 71.6 µM (active) | – |
| CO[C@H]1/C=C/O[C@@]2(C)Oc3c(C)c(O)c4c(O)c(c(/C=N/N5CCN(C)CC5)c(O)c4c3C2=O)NC(=O)/C(C)=C\C=C\[C@H](C)[C@H](O)[C@@H](C)[C@@H](O)[C@@H](C)[C@H](OC(C)=O)[C@@H]1C | 3.27 µM (active) | – |
| Cc1c2ccccc2c(C)c2c1ccc1ccccc12 | 5 µM (active) | – |
| CC(=O)N1CCN(c2ccc(OC[C@H]3CO[C@](Cn4ccnc4)(c4ccc(Cl)cc4Cl)O3)cc2)CC1 | 1.58 µM (active) | – |
| CCOC(=O)O[C@H](C)OC(=O)c1ccc2c(c1)cc(C(=O)NC1CCN(C(C)C)CC1)n2Cc1cc(-c2ccc(Cl)s2)on1 | – | inactive |
| CC/C(=C(/CC)c1ccc(O)cc1)c1ccc(O)cc1 | – | inactive |
| CCCCCCCCOC(=O)c1cc(O)c(O)c(O)c1 | 2.47 µM (active) | – |
| CC(C)(c1cc(Br)c(O)c(Br)c1)c1cc(Br)c(O)c(Br)c1 | – | inactive |
| COc1cc(C(=O)NC2CCN(C)CC2)ccc1Nc1ncc2c(n1)N(C1CCCC1)CC(F)(F)C(=O)N2C | 0.0284 µM (active) | – |
| CC(C)(C)c1cc(/C=C2\SC(N)=NC2=O)cc(C(C)(C)C)c1O | 5 µM (active) | – |
| O=C(Nc1ccc(Cl)cc1)Nc1ccc(Cl)c(Cl)c1 | – | inactive |
| Cc1cn([C@H]2C[C@H](N=[N+]=[N-])[C@@H](CO)O2)c(=O)[nH]c1=O | 2.32 µM (active) | – |

assay: CEETOX_H295R_MTT_cell_viability: Viability Assessment in the CeeTox HT-H295R MTT Assay (AID 2283718);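 on AC50: curve fitted both ways so AC50 may mark viability loss or gain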
Method in brief: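 Human H295R adrenal cells, prestimulated 48 h with 10 uM forskolin, were exposed 48 h to chemicals in 0.1% DMSO. Viability was measured in the same wells by MTT (0.5 mg/ml, 4 h, 37 C), absorbance 570/650 nm, as percent of controls.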

| Structure (SMILES) | outcome | AC50 |
| --- | --- | --- |
| OC12N=C(c3ccccc3)SC1Cc1cc(Cl)ccc12 (configuration not stated) | inactive | – |
| CCCCCc1ccc(N)cc1 | inactive | – |
| O=c1c(-c2ccc(O)cc2)coc2cc(O)cc(O)c12 | – | 28.7 µM (active) |
| CO[C@H]1/C=C/O[C@@]2(C)Oc3c(C)c(O)c4c(O)c(c(/C=N/N5CCN(C)CC5)c(O)c4c3C2=O)NC(=O)/C(C)=C\C=C\[C@H](C)[C@H](O)[C@@H](C)[C@@H](O)[C@@H](C)[C@H](OC(C)=O)[C@@H]1C | inactive | – |
| Cc1c2ccccc2c(C)c2c1ccc1ccccc12 | inactive | – |
| CC(=O)N1CCN(c2ccc(OC[C@H]3CO[C@](Cn4ccnc4)(c4ccc(Cl)cc4Cl)O3)cc2)CC1 | inactive | – |
| CC/C(=C(/CC)c1ccc(O)cc1)c1ccc(O)cc1 | – | 24.4 µM (active) |
| CCCCCCCCOC(=O)c1cc(O)c(O)c(O)c1 | inactive | – |
| Oc1ccc2ccccc2c1 | inactive | – |
| CC(C)(c1cc(Br)c(O)c(Br)c1)c1cc(Br)c(O)c(Br)c1 | inactive | – |
| CC(C)(C)c1cc(/C=C2\SC(N)=NC2=O)cc(C(C)(C)C)c1O | inactive | – |
| O=C(Nc1ccc(Cl)cc1)Nc1ccc(Cl)c(Cl)c1 | inactive | – |
| O=C1c2ccccc2C(=O)N1CCc1noc(-c2ccc(CN3CCCCCC3)s2)n1 | inactive | – |
| C[C@]12CC[C@@H]3c4ccc(O)cc4CC[C@H]3[C@@H]1CC[C@H]2O | inactive | – |

— PubChem BioAssay (EPA / NIEHS)
